The values below come from PubChem BioAssay.

One may read the inhibition as the drop in the measured response relative to a control, in per cent.

Assay [1] in a line: inhibitors of TNFa-induced NFkB p65 translocation, primary screen, imaging, HUVEC, MLSMR starter and 10KST1 sets (AID 438;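 active = inhibition above 20% together with a positive visual image hit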;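 note: compound added about 3h40 before a 20 min TNFalpha stimulation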;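 for inhibition: signal is the nuclear over cytoplasmic p65 intensity ratio per well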). The conditions noted are these: HUVEC TNFa-induced p65 nuclear translocation; cell count: measured here: nuclei count (cytotoxicity indicator), at 2.08 µM; inhibition: at 2 µM, stronger effect = higher value, 0% TNFa-plus-vehicle, 100% no-TNFa wells.
Assay [2] in a line: reduction of polyQ htt aggregates in cells – imaging, exon1htt(103Q)mCFP cells, high-content imaging, primary screen (AID 483;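 active = visual image review flags a hit and inhibition of aggregation exceeds 20%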;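 note: compound exposure lasted 3 days before fixation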;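 for nuclei count: percent of the per-plate median nuclei count of sample wells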). The conditions noted are these: exon1htt(103Q)mCFP cell line, aggregate imaging, at 2 µM; inhibition of aggregation: stronger effect = higher value; nuclei count: measured here: cell count, toxicity.
The nature of assay [3]: endothelial E-selectin expression blockers – imaging, HUVEC, immunofluorescence, MLSMR starter and 10KST1 sets, primary screen (AID 487;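 active = visually confirmed hit in the image check and inhibition above 20%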;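 for inhibition: signal is fraction of cell area covered by stained E-selectin grains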;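 for nuclei count: 100% = median nuclei count of all wells on the same plate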). The conditions noted are these: HUVEC TNFalpha-induced E-selectin immunofluorescence imaging, at 2 µM; inhibition: stronger effect = higher value; nuclei count: measured here: cell number, toxicity.
In assay [4] the target is Voltage-gated potassium channel subunit beta-2 (Rattus norvegicus) (UniProt P62483). Kind of assay: inhibitors of rat Kvbeta2 reductase activity – biochemical, NADPH fluorescence, primary screen (AID 622;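 active = fluorescence slope higher than the sample average by over 3 SD, cut at about -0.22 in these data, passing the limit was not always enough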;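 note: slope of raw intensity against log time taken from 70 to 1610 s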). As to conditions: recombinant KvBeta, 4-cyanobenzaldehyde reduction, at 10 µM, stronger effect = higher value.
Chain of Voltage-gated potassium channel subunit beta-2 (Rattus norvegicus) (P62483 whole entry, looked up): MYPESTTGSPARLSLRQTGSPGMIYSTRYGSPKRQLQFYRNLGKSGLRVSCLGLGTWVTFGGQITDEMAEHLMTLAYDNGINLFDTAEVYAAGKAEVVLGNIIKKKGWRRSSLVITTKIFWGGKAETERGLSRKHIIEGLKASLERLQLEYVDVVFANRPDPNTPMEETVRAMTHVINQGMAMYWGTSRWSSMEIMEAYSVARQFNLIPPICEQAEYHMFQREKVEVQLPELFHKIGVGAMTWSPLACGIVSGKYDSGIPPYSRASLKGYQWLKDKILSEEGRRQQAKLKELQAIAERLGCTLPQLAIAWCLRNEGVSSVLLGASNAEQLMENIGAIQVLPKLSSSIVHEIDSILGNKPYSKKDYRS
Assay [5] shares this target. Kind of assay: enhancers of rat Kvbeta2 NADPH turnover – biochemical, NADPH fluorescence, primary screen (AID 623;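 active = NADPH fluorescence slope more negative than the mean of all samples by about 3 SD, 99.7% confidence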;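 note: fluorescence intensity change per second fitted from 20 to 320 s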). The conditions noted are these: Recombinant KvBeta, NADPH fluorescence decrease slope, 10 min; at 10 µM; stronger effect = lower value.
Assay [6] has as its target Alpha-2C adrenergic receptor (Homo sapiens) (UniProt P18825). Kind of assay: compounds altering alpha2C-coupled GIRK flux – cell-based, HEK293 alpha2C/GIRK1/2, thallium flux, primary screen (AID 624;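 active = fluorescence slope after compound addition differing from the mean of all screened samples at 99.7% confidence, in either direction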;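 note: slope of fluorescence ratio to pre-addition baseline per second over 15 to 24 s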). As to conditions: thallium flux BTC fluorescence, at 10 µM, actives lie on both sides.
Assay [7] is described as follows: blockers of RIG-like receptor reporter activation – cell-based, Sendai virus stimulus, luciferase, 10K MLSCN set, TLR/RLR signaling modifier project, primary screen (AID 602276;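 active = inhibition at or above 50% at 10 µM; inactive = inhibition below 50%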;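 note: firefly luciferase from ISG56 promoter only with Renilla not read in this screen; 0% = Sendai virus plus DMSO and 100% = medium plus DMSO without virus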). As to conditions: HEK293 RL24 IRF3 luciferase reporter, at 10 µM, stronger effect = higher value. A general note: In a reporter assay the amount or activity of a reporter protein is the signal.
Assay [8] in a line: TLR3 IRF3 reporter activation blockers – cell-based, poly I:C stimulus, luciferase, 10K MLSCN set, primary screen (AID 602277). As to conditions: HEK293-TLR3 RL24 IRF3 luciferase reporter, at 10 µM, stronger effect = higher value.

Each structure is given as a SMILES string. Active and inactive are the calls of the source.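 Rule for the calls, unless noted: active = inhibition of the reporter signal at or above 50%; inactive = inhibition below 50%.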

Chain of Alpha-2C adrenergic receptor (Homo sapiens) (P18825 whole entry, looked up): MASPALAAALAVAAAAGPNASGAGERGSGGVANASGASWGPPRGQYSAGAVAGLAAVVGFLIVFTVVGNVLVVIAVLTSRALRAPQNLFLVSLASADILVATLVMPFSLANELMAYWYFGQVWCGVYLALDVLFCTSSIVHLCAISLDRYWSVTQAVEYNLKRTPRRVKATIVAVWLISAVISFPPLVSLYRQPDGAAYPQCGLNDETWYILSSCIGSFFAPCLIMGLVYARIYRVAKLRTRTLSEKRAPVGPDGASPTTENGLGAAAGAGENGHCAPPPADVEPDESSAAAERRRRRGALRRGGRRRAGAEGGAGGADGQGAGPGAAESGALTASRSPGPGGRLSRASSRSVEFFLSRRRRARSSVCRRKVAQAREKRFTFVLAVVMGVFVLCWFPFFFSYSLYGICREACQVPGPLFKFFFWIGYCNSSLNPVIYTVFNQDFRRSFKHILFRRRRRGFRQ

For the compound `C#CCNc1c(C)c(C)nc2ncnn12`, the cell count in assay [1] was 306. Also, the inhibition is -9.4% (inactive) in assay [1], -44.2% (inactive) in assay [3], 14.5% (inactive) in assay [7] and 9.86% (inactive) in assay [8]. Also, in assay [2], the inhibition of aggregation was 32.2% (inactive). Further, the nuclei count was 86.1% in assay [2] and 89.3% in assay [3]. Besides, in assay [4], the fluorescence slope is -0.592 (inactive). The NADPH fluorescence slope in assay [5] was -3.6e-05 (inactive). Also, the slope in assay [6] is 0.00371 (inactive).
In the case of `Cc1ccc(C(=O)Nc2ccc3c(c2)OCO3)cc1S(=O)(=O)N1CCCC1`, the cell count in assay [1] stood at 396. Also, the inhibition in assay [1] is 0% (inactive); in assay [3], 14.2% (inactive); in assay [7], 10.6% (inactive); in assay [8], -64.5% (inactive). Also, the inhibition of aggregation in assay [2] is 12.6% (inactive). Besides, the nuclei count was 83.3% in assay [2] and 107% in assay [3]. In assay [4], the fluorescence slope is -0.398 (inactive). Further, in assay [5], the NADPH fluorescence slope is 1.4e-05 (inactive). Moreover, in assay [6], the slope is 0.00564 (inactive).
Consider `O=C(c1c(Cl)nc2sccn12)N(C(=O)c1c(Cl)nc2sccn12)c1ccc(Cl)cn1`, for which the cell count in assay [1] was 819. Moreover, the inhibition is 3.8% (inactive) in assay [1], -97.4% (inactive) in assay [3], -31.5% (inactive) in assay [7] and -77.8% (inactive) in assay [8]. The inhibition of aggregation in assay [2] was -20.1% (inactive). Also, the nuclei count in assay [2] is 103%; in assay [3], 126%. Moreover, the fluorescence slope in assay [4] was -0.465 (inactive). In addition, the NADPH fluorescence slope in assay [5] is 7.2e-06 (inactive). Also, the slope in assay [6] is 0.00593 (inactive).
`CCOC(=O)C1CCN(Cc2ccc(OC)c(C)c2OC)CC1`: the cell count in assay [1] was 313. Besides, the inhibition is -1.3% (inactive) in assay [1], -41.2% (inactive) in assay [3], -3.21% (inactive) in assay [7] and 7.91% (inactive) in assay [8]. Also, the inhibition of aggregation in assay [2] is -10.2% (inactive). Besides, the figures for the nuclei count in assay [2] and in assay [3] were 107% and 108%, respectively. The fluorescence slope in assay [4] is -0.539 (inactive). For the same compound, the NADPH fluorescence slope in assay [5] was -2.1e-05 (inactive). The slope in assay [6] is 0.00556 (inactive).
For `Cc1cccc(NC(=O)c2cc(NC(=O)c3ccco3)ccc2N2CCCCC2)c1`, the cell count in assay [1] worked out at 635. Moreover, the inhibition in assay [1] was -3.9% (inactive); in assay [3], -48.5% (inactive); in assay [7] it was 8.72% (inactive); in assay [8] it was 8.79% (inactive). For the same compound, the inhibition of aggregation in assay [2] was -3.7% (inactive). The nuclei count in assay [2] stood at 113%; in assay [3] it was 107%. The fluorescence slope in assay [4] is -0.52 (inactive). Besides, the NADPH fluorescence slope in assay [5] was -1.8e-05 (inactive). The slope in assay [6] is 0.0032 (inactive).
On to `COC(=O)Cn1c(=O)c2c(nc3n2CC(C)CN3c2ccc(C)c(C)c2)n(C)c1=O` (centres undefined), for which the cell count in assay [1] is 561. The inhibition in assay [1] is -11% (inactive); in assay [3] it was -19.2% (inactive); in assay [7] it was 13.3% (inactive); in assay [8], 36% (inactive). For the same compound, the inhibition of aggregation in assay [2] is -7.5% (inactive). The nuclei count in assay [2] was determined as 110%; in assay [3], 118%. For the same compound, in assay [4], the fluorescence slope was -0.535 (inactive). The NADPH fluorescence slope in assay [5] was -4.3e-05 (inactive). Moreover, the slope in assay [6] was 0.00607 (inactive).
With `Cc1ccccc1CN1CCN(CC(=O)NCc2ccccc2)C1=O`, the cell count in assay [1] is 518. For the same compound, the inhibition in assay [1] was -20.8% (inactive); in assay [3] it was -45.7% (inactive); in assay [7] it was 2.1% (inactive); in assay [8], 24.6% (inactive). The inhibition of aggregation in assay [2] is -45.2% (inactive). In addition, the nuclei count in assay [2] was 97.7%; in assay [3], 114%. For the same compound, the fluorescence slope in assay [4] is -0.42 (inactive). In addition, in assay [5], the NADPH fluorescence slope is -0.000111 (inactive). Moreover, the slope in assay [6] is 0.00614 (inactive).
With `CCOC(=O)c1ccc(NC(=O)CCc2c(C)nc3ncnn3c2C)cc1`, the cell count in assay [1] came to 402. For the same compound, the inhibition in assay [1] was 1.9% (inactive); in assay [3], -138% (inactive); in assay [7], -2.81% (inactive); in assay [8] it was 7.84% (inactive). The inhibition of aggregation in assay [2] was -19.7% (inactive). For the same compound, the nuclei count in assay [2] was determined as 107%; in assay [3] it was 116%. The fluorescence slope in assay [4] was -0.508 (inactive). Further, the NADPH fluorescence slope in assay [5] was 6.6e-06 (inactive). Moreover, the slope in assay [6] is 0.00565 (inactive).
`CSCCC(NC(=O)c1ccco1)C(=O)OC(C)C(=O)NC(=O)NC1CCCCC1` (centres undefined): the cell count in assay [1] worked out at 538. For the same compound, the inhibition is -6.1% (inactive) in assay [1], -79.7% (inactive) in assay [3], 13.1% (inactive) in assay [7] and 20.3% (inactive) in assay [8]. For the same compound, the inhibition of aggregation in assay [2] is 7.6% (inactive). Also, the nuclei count stood at 88% in assay [2] and 100% in assay [3]. The fluorescence slope in assay [4] was -0.485 (inactive). The NADPH fluorescence slope in assay [5] is 1e-05 (inactive). Further, in assay [6], the slope is 0.00394 (inactive).
In the case of `CCCCSc1nnc([C@H](C)NC(=O)OC(C)(C)C)o1`, the cell count in assay [1] amounted to 345. For the same compound, the inhibition was 0.2% (inactive) in assay [1], -34.4% (inactive) in assay [3], 11.6% (inactive) in assay [7] and 14.8% (inactive) in assay [8]. The inhibition of aggregation in assay [2] is -2.7% (inactive). Besides, the nuclei count in assay [2] is 104%; in assay [3], 112%. Besides, in assay [4], the fluorescence slope was -0.266 (inactive). The NADPH fluorescence slope in assay [5] was -2.9e-05 (inactive). For the same compound, the slope in assay [6] is 0.00436 (inactive).
On to `COCCCN(C(C)=O)c1nc(-c2ccccc2)cs1`, for which the cell count in assay [1] came out at 472. Besides, the inhibition in assay [1] is -6.3% (inactive); in assay [3], 6% (inactive); in assay [7], -31.3% (inactive); in assay [8], -75% (inactive). Moreover, the inhibition of aggregation in assay [2] was -6% (inactive). The nuclei count was determined as 90.9% in assay [2] and 114% in assay [3]. Besides, the fluorescence slope in assay [4] was -0.533 (inactive). Besides, in assay [5], the NADPH fluorescence slope is -3.7e-05 (inactive). Moreover, in assay [6], the slope is 0.00569 (inactive).
Regarding `CCOc1ccc(CN2C(=O)c3ccccc3C2C(=O)NCc2cccnc2)cc1` (centres undefined), the cell count in assay [1] stood at 500. Further, the inhibition in assay [1] was -1.1% (inactive); in assay [3] it was -52.5% (inactive); in assay [7], 8.35% (inactive); in assay [8] it was 16.9% (inactive). Also, the inhibition of aggregation in assay [2] is -9.9% (inactive). For the same compound, the nuclei count in assay [2] came to 110%; in assay [3], 94.3%. Moreover, the fluorescence slope in assay [4] was -0.599 (inactive). Moreover, in assay [5], the NADPH fluorescence slope is -1.6e-05 (inactive). Moreover, the slope in assay [6] is 0.00638 (inactive).
For the compound `CN(c1ccccc1)S(=O)(=O)c1ccc(C(=O)OCC(=O)NCc2ccco2)cc1`, the cell count in assay [1] is 608. For the same compound, the inhibition in assay [1] was 11.6% (inactive); in assay [3], -37.2% (inactive); in assay [7], -14.7% (inactive); in assay [8] it was 0.385% (inactive). For the same compound, in assay [2], the inhibition of aggregation is 14.7% (inactive). The nuclei count in assay [2] was 112%; in assay [3], 99.7%. The fluorescence slope in assay [4] is -0.588 (inactive). The NADPH fluorescence slope in assay [5] is 2e-05 (inactive). In assay [6], the slope is 0.00551 (inactive).
For the compound `COc1cccc(C2=Nn3c(nnc3-c3ccccc3O)SC2)c1`, the cell count in assay [1] came out at 436. The inhibition was 3.4% (inactive) in assay [1], 25.3% (inactive) in assay [3], 6.36% (inactive) in assay [7] and 19.2% (inactive) in assay [8]. In assay [2], the inhibition of aggregation is 2.3% (inactive). Also, the nuclei count in assay [2] was found to be 99.4%; in assay [3], 86.4%. In assay [4], the fluorescence slope was -0.312 (inactive). Further, the NADPH fluorescence slope in assay [5] was 2.8e-05 (inactive). Besides, the slope in assay [6] was 0.00345 (inactive).
